Assay [1] has as its target Bile acid receptor (Homo sapiens) (UniProt Q96RI1). The experiment in a line: ATG_IR1_CIS: Attagene CIS-FACTORIAL HepG2 Assay for human Nuclear Receptor Subfamily 1 Group H Member 4 (NR1H4), IR1 submotif (AID 2282946). The note with it: IR1 reporter transcription, actives raise or lower the signal. Put shortly:
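Cells (human HepG2) carry transiently transfected cis-promoter reporter transcription units. Compounds are incubated 24 h, total RNA is reverse-transcribed and amplified, and labelled fragments are resolved by capillary electrophoresis. Curves use DMSO as baseline.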

Assay [2] in a line: ATG_GRE_CIS: Attagene CIS-FACTORIAL HepG2 Assay for human Glucocorticoid Response Elements (GRE) (AID 2282947). The note with it: HepG2 GRE cis-reporter, Attagene multiplex mRNA; actives raise or lower the signal. Put shortly:
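Assay uses human hepatoma HepG2 cells transfected with cis-promoter reporter units, exposed 24 h. mRNA from reporters detected by RT-PCR plus capillary electrophoresis; DMSO serves as negative control and baseline.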

A short description of assay [3]: ATG_ISRE_CIS: Attagene CIS-FACTORIAL HepG2 Assay for human Interferon Regulatory Factor 1 (IRF1) binding to an Interferon-Stimulated Response Element (ISRE) (AID 2282948). The note with it: HepG2 ISRE cis-reporter (Attagene), mRNA transcription readout; actives raise or lower the signal. Summed up:
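Quantitation relies on labelled RT-PCR fragments separated by capillary electrophoresis. Human HepG2 cells bearing cis-promoter reporter constructs were treated 24 h; DMSO served as baseline for bidirectional fitting.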

A short description of assay [4]: ATG_M_32_CIS: Attagene CIS-FACTORIAL HepG2 Assay for M32 Transcription Factor (Internal Marker) (AID 2282949).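 Note: background control marker of the multiplexed CIS panel rather than a real target.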 The note with it: HepG2 Attagene cis-factorial M32 reporter, mRNA; actives raise or lower the signal. Put shortly: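 Internal background marker read-out: RT-PCR/capillary electrophoresis fluorescence of reporter transcripts from transiently transfected HepG2 cells after 24 h chemical exposure. Activity fitted bidirectionally relative to DMSO negative control.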

Assay [5] is described as follows: ATG_M_06_CIS: Attagene CIS-FACTORIAL HepG2 Assay for M06 Transcription Factor (Internal Marker) (AID 2282950). The note with it: HepG2 Attagene CIS-FACTORIAL M06 internal marker reporter; actives raise or lower the signal. Summed up: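 Cells (HepG2, transiently carrying cis-driven reporter units) receive chemical for 24 h before RNA isolation. Reporter cDNA is PCR-amplified, FAM-labelled by primer extension, HpaI-digested and sized on a capillary analyser.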

Assay [6] addresses Hypoxia-inducible factor 1-alpha (Homo sapiens) (UniProt Q16665). The assay can be described thus: ATG_HIF1a_CIS: Attagene CIS-FACTORIAL HepG2 Assay for human Hypoxia Inducible Factor 1 (HIF1A) (AID 2282951). As to conditions: HepG2 Attagene cis-factorial HIF1a reporter transcription; actives raise or lower the signal. Summed up:
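Measures endogenous transcription-factor activity through cis-regulated reporter mRNA in HepG2. Cells dosed 24 h; transcripts quantified by RT-PCR with 6-FAM-labelled products separated by capillary electrophoresis; DMSO serves as negative control.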

Assay [7] deals with Hepatocyte nuclear factor 6 (Homo sapiens) (UniProt Q9UBC0). The experiment in a line: ATG_HNF6_CIS: Attagene CIS-FACTORIAL HepG2 Assay for human Hepatocyte Nuclear Factor 6 (HNF6) (AID 2282952). The note with it: HepG2 Attagene cis-factorial HNF6 reporter transcription; actives raise or lower the signal. Summed up:
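Transiently transfected HepG2 cells expressing cis-regulated reporter transcription units were exposed to chemical for 24 h in a 24-well format. Reporter transcript abundance was determined by fluorescence capillary electrophoresis.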

The target of assay [8] is Heat shock factor protein 1 (Homo sapiens) (UniProt Q00613). The experiment in a line: ATG_HSE_CIS: Attagene CIS-FACTORIAL HepG2 Assay for human Heat Shock Transcription Factor 1 (HSE) (AID 2282953). As to conditions: HepG2 HSE cis-reporter, Attagene RNA transcription; actives raise or lower the signal. Summed up:
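Liver-derived HepG2 cells carry transiently introduced multiple reporter units governed by cis promoters. Reporter RNA measured 24 h post-dose through reverse transcription, PCR amplification, fluorescent labelling and capillary electrophoresis, normalised to DMSO.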

Assay [9] can be described thus: ATG_MRE_CIS: Attagene CIS-FACTORIAL HepG2 Assay for human Metal Responsive Element (MRE) (AID 2282954). The note with it: HepG2 MRE cis-reporter transcription, Attagene multiplex; actives raise or lower the signal. Summed up: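 After a 24 h chemical exposure, transiently transfected HepG2 cells yield RNA whose reporter sequences are amplified, FAM-labelled and sized by capillary electrophoresis. Curves are fitted bidirectionally relative to DMSO.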

The target in assay [10] is Paired box protein Pax-6 (Homo sapiens) (UniProt P26367). The experiment in a line: ATG_Pax6_CIS: Attagene CIS-FACTORIAL HepG2 Assay for human Paired Box 6 (PAX6) (AID 2282956). The note with it: HepG2 CIS-FACTORIAL PAX6 reporter transcription, RNA readout; actives raise or lower the signal. Put shortly:
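After twenty-four hours of chemical exposure, transfected HepG2 cells are harvested for RNA. Cis-promoter reporter transcripts are amplified, fluorescently labelled and sized by capillary electrophoresis, with gain and loss of signal scored against DMSO.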

Assay [11] is described as follows: ATG_PXRE_CIS: Attagene CIS-FACTORIAL HepG2 Assay for human Pregnane X Receptor Element (PXRE) (AID 2282957). As to conditions: HepG2 Attagene CIS-FACTORIAL PXRE reporter, mRNA; actives raise or lower the signal. Summed up:
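Cis-element reporter mRNA in human hepatoma HepG2 cells is measured 24 h post-dosing by RT-PCR, primer-extension labeling and capillary electrophoresis; gain or loss of signal is fitted relative to DMSO.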

Assay [12] can be described thus: ATG_PPRE_CIS: Attagene CIS-FACTORIAL HepG2 Assay for human Peroxisome Proliferator-activated Response Element (PPRE) (AID 2282958). As to conditions: HepG2 PPRE cis-element reporter, Attagene transcription factor profiling; actives raise or lower the signal. Put shortly:
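Cells are first transfected transiently with the multiplexed reporter library, then dosed for 24 h. Total RNA is reverse-transcribed, amplified, fluorescently end-labeled and HpaI-cut before capillary electrophoresis; activity is fitted bidirectionally against DMSO controls.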

The nature of assay [13]: ATG_RORE_CIS: Attagene CIS-FACTORIAL HepG2 Assay for human RAR-related Orphan Receptor Element (RORE) (AID 2282959). The note with it: HepG2 Attagene cis-factorial RORE reporter, mRNA; actives raise or lower the signal. Summed up:
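Cells were HepG2 carrying transfected cis-regulated reporter constructs, dosed for 24 hours. Total RNA was reverse-transcribed and reporter cDNA amplified, fluorescently labeled and sized by capillary electrophoresis. Activity was fitted bidirectionally relative to DMSO.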

A short description of assay [14]: ATG_Sox_CIS: Attagene CIS-FACTORIAL HepG2 Assay for human SRY-box transcription factor (SOX) (AID 2282960). The note with it: HepG2 Attagene cis-factorial SOX reporter, mRNA; actives raise or lower the signal. Put shortly: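 Transient MRTU transfection of HepG2; 24 h compound incubation; TriZol RNA, oligo(dT) RT, PCR, 6-FAM primer extension, HpaI cut, CE. Bidirectional fit, DMSO = baseline.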

In assay [15] the target is Transcription factor Sp1 (Homo sapiens) (UniProt P08047). The experiment in a line: ATG_Sp1_CIS: Attagene CIS-FACTORIAL HepG2 Assay for human Specificity Protein 1 (Sp1) (AID 2282961). The note with it: HepG2 Sp1 cis-reporter transcription, actives raise or lower the signal. Put shortly:
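Endogenous Sp1 activity was gauged in human liver HepG2 cells bearing transfected reporter units under a cis-regulating promoter. After 24 h dosing, reporter mRNA was quantified by RT-PCR with capillary electrophoresis, and activity fitted bidirectionally versus DMSO.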

A short description of assay [16]: ATG_SREBP_CIS: Attagene CIS-FACTORIAL HepG2 Assay for human Sterol Regulatory Element Binding (SREBP) (AID 2282962). The note with it: HepG2 Attagene cis-factorial SREBP reporter, mRNA; actives raise or lower the signal. Summed up: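 Twenty-four hours after chemical dosing of transfected HepG2 cultures, reporter RNA was converted to cDNA, amplified, end-labelled with 6-FAM and resolved by capillary electrophoresis. Responses were fitted relative to DMSO.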

Assay [17] deals with Signal transducer and activator of transcription 3 (Homo sapiens) (UniProt P40763). The experiment in a line: ATG_STAT3_CIS: Attagene CIS-FACTORIAL HepG2 Assay for human Signal Transducer and Activator of Transcription 3 (STAT3) (AID 2282963). The note with it: HepG2, Attagene cis-factorial STAT3 reporter transcription; actives raise or lower the signal. Summed up:
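After a 24 h compound incubation, total RNA from MRTU-transfected HepG2 cells was converted to cDNA and reporter sequences PCR-amplified, labelled and profiled by capillary electrophoresis. Gain and loss of signal were referenced to DMSO.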

A short description of assay [18]: ATG_TCF_b_cat_CIS: Attagene CIS-FACTORIAL HepG2 Assay for human T-Cell-Factor with beta-catenin (TCF/b-cat) (AID 2282965). As to conditions: HepG2 TCF/beta-catenin cis-reporter transcription, actives raise or lower the signal. Summed up: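 Endogenous transcription factor activity is captured through cis-promoter reporter constructs transiently introduced into human HepG2 liver cells. Induced reporter mRNA is measured after 24 h and fitted bidirectionally relative to DMSO.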

Assay [19] in a line: ATG_PBREM_CIS: Attagene CIS-FACTORIAL HepG2 Assay for human Phenobarbital-responsive Enhancer Module (PBREM) (AID 2282955). The note with it: HepG2 PBREM cis-reporter, Attagene multiplexed transcription; actives raise or lower the signal. Put shortly:
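Fluorescence of labelled reporter cDNA fragments, resolved by capillary electrophoresis, gives mRNA induction in transfected HepG2 cells treated for 24 h; DMSO serves as negative control and baseline.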

A short description of assay [20]: ATG_TA_CIS: Attagene CIS-FACTORIAL HepG2 Assay for human TA Basal Promoter (AID 2282964). As to conditions: HepG2 Attagene CIS-factorial TA basal promoter reporter; actives raise or lower the signal. Summed up: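 Background internal-marker endpoint from a 52-component HepG2 cis-reporter panel. Cells treated 24 h; reporter transcripts quantified via RT-PCR and CE fluorescence against DMSO baseline.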

SMILES strings stand for the structures. Calls of active or inactive are those of the source. Rule for the calls: active = hit-call score of the fitted dose curve at least 0.9, where 1 is the maximum; inactive = score below 0.9.

Paired box protein Pax-6 (Homo sapiens), sequence (P26367 whole entry, looked up): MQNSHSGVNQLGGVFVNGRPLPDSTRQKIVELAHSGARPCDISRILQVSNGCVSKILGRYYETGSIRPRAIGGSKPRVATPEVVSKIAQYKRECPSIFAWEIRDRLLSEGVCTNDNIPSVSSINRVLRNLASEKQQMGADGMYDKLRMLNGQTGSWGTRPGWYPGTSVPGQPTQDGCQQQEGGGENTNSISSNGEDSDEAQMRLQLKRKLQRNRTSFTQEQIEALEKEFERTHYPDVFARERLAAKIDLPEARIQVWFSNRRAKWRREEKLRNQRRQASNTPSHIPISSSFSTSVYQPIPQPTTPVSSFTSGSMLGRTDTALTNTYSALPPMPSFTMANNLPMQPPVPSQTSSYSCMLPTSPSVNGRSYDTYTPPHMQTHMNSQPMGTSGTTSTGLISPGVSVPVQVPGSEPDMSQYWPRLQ
Hypoxia-inducible factor 1-alpha (Homo sapiens), sequence (Q16665 whole entry, looked up): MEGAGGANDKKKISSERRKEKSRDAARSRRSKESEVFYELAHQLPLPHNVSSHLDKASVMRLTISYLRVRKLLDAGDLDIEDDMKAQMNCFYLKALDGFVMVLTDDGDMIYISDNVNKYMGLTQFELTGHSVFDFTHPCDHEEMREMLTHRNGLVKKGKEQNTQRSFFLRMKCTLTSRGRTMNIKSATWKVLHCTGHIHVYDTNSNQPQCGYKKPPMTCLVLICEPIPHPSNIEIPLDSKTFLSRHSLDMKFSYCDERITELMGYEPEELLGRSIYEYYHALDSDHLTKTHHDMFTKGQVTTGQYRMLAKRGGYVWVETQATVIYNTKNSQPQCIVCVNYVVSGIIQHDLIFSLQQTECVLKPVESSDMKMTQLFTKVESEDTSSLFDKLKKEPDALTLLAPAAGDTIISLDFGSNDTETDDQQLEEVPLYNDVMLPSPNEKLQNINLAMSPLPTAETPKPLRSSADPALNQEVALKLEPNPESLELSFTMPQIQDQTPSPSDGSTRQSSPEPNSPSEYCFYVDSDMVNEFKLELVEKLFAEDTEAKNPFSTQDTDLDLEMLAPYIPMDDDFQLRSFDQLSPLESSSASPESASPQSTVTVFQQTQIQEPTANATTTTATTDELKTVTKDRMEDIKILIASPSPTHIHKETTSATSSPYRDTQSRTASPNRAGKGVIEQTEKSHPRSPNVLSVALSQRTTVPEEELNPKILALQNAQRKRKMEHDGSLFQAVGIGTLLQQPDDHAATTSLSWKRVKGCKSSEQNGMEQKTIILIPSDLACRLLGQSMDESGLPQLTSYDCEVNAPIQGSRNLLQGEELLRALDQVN
Hepatocyte nuclear factor 6 (Homo sapiens), sequence (Q9UBC0 whole entry, looked up): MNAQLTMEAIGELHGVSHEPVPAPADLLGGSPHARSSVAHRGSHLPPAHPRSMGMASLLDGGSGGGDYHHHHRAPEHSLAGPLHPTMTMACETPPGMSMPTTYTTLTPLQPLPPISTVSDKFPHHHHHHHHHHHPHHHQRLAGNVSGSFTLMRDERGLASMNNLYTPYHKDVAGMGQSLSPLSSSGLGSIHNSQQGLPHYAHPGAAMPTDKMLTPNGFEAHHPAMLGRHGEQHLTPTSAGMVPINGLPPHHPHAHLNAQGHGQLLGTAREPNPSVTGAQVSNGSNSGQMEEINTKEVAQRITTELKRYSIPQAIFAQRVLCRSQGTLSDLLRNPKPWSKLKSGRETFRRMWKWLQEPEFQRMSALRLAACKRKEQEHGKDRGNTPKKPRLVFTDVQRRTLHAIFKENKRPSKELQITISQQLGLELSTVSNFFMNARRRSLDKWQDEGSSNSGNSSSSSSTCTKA
Transcription factor Sp1 (Homo sapiens), sequence (P08047 whole entry, looked up): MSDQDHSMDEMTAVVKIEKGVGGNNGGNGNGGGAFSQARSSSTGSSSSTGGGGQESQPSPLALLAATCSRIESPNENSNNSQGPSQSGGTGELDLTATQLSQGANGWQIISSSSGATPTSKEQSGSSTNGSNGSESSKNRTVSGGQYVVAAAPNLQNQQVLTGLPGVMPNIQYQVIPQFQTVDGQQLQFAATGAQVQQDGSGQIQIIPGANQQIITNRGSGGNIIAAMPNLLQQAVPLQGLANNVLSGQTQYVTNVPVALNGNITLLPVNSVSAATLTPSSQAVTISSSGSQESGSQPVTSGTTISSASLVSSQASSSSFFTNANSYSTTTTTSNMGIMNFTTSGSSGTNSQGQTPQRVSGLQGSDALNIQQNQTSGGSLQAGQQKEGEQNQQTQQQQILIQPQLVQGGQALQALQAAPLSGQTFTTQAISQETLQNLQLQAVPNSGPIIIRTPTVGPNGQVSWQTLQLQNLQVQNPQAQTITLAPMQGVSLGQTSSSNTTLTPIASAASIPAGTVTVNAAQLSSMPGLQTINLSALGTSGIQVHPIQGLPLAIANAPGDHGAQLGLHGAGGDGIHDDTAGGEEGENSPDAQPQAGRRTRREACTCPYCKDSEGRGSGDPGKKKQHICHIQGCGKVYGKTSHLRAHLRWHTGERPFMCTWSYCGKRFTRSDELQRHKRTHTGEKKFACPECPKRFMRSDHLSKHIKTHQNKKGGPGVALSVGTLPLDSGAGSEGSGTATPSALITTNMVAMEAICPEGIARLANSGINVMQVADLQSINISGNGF
Signal transducer and activator of transcription 3 (Homo sapiens), sequence (P40763 whole entry, looked up): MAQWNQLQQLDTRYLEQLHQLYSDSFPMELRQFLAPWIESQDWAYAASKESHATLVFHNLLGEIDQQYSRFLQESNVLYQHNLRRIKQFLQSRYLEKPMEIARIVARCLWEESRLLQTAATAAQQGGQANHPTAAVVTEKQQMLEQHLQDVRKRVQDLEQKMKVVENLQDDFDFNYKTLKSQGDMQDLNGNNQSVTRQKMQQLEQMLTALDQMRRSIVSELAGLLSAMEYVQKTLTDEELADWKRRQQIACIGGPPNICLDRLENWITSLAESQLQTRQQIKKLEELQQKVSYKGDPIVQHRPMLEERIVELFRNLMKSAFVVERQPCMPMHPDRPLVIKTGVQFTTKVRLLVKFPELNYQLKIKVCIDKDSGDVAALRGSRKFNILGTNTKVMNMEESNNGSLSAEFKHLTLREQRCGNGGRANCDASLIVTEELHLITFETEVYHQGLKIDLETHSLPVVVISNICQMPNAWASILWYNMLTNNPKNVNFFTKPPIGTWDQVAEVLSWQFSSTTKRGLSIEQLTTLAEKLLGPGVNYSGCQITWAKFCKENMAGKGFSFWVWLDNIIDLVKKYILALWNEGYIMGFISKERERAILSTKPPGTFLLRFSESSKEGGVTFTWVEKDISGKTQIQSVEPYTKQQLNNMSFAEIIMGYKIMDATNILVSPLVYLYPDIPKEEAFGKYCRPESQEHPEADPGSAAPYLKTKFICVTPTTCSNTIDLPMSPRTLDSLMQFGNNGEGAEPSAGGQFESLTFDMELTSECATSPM
Heat shock factor protein 1 (Homo sapiens), sequence (Q00613 whole entry, looked up): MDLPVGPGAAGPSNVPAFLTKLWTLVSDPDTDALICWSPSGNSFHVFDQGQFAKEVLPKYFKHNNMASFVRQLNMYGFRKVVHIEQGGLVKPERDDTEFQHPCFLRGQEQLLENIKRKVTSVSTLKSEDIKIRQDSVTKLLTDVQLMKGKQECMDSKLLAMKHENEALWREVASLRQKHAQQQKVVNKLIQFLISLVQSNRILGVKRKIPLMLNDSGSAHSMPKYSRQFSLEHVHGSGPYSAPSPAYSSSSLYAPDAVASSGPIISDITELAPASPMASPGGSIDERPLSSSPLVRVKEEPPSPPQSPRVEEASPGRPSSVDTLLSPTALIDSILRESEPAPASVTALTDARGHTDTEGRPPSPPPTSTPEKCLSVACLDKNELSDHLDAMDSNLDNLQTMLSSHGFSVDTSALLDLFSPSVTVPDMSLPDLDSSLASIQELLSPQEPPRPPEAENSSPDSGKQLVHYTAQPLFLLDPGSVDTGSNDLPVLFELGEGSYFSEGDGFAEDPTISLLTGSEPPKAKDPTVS
Bile acid receptor (Homo sapiens), sequence (Q96RI1 whole entry, looked up, the tested form may be a part): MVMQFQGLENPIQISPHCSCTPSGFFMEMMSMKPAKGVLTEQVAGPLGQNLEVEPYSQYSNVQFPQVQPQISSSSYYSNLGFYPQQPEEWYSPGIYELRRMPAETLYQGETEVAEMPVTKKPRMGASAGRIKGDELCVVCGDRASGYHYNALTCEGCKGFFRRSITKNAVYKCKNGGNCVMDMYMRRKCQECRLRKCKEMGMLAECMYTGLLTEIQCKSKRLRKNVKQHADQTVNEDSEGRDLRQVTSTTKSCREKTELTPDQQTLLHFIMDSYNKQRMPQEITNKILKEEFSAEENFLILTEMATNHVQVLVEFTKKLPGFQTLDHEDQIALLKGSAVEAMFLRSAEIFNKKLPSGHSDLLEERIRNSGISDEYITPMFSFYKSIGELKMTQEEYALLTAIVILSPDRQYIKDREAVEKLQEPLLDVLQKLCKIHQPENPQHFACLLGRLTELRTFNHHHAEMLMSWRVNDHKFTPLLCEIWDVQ

For `COc1cc2ncnc(Nc3cccc(Cl)c3)c2cc1OC`, the outcome in [1], in [2], in assay [4], in assay [5], in [7] and in assay [8] was inactive. Besides, the result in [11], in assay [12], in assay [13], in assay [14], in assay [15] and in assay [16] was inactive. For the same molecule, the result in assay [17] was inactive. Further, the AC50 in assay [3] was 5.56 µM (active); in assay [6], 11.4 µM (active); in assay [9], 20.1 µM (active); in [10] it was 25 µM (active); in [18] it was 6.77 µM (active).

`CCCC(C)C=O` (configuration not stated): the outcome in assay [1], in [2], in assay [3], in assay [4], in [5] and in assay [6] was inactive. The molecule was called inactive in assay [7], in [8], in [9], in assay [19], in assay [10] and in [11]. For the same molecule, the call in assay [12], in assay [13], in assay [14], in assay [15], in [16] and in assay [17] was inactive. In addition, the call in assay [18] was inactive.

As to `CCC(C(=O)NC(N)=O)c1ccccc1` (configuration not stated), the call in [1], in assay [2], in assay [3], in [4], in [5] and in [6] was inactive. The molecule was called inactive in [7], in assay [8], in [9], in assay [10], in assay [11] and in [13]. Moreover, the call in [14], in [15], in [16], in [17] and in assay [20] was inactive.

In the case of `NC(=O)c1ccccc1Cl`, the outcome in assay [1], in assay [2], in assay [4], in [5], in [6] and in [7] was inactive. The result in assay [9], in assay [19], in [12], in assay [13], in [16] and in [17] was inactive. Also, the molecule was called inactive in assay [20]. Besides, the AC50 in assay [3] is 100 µM (active); in assay [8], 62.7 µM (active); in assay [10], 65 µM (active); in assay [11], 40.7 µM (active); in [14] it was 68.9 µM (active).

These data come from PubChem BioAssay (EPA / NIEHS).
